NPC1 prom act: NPC1 promoter activation. actives 2.4% (n = 320,000). Huh7 NPC1 promoter luciferase reporter, 24 h. Potency, µM (series often up to 9.22 µM), most hits filed as activators. AID 485313; also: nearly all actives have a fitted effect of over 60% in size
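Stable NPC1-promoter luciferase Huh7 line; cpd (DMSO) 24 h, 37 °C, 5% CO2; Amplite luciferase reagent 10 min RT; luminescence readout. qHTS format.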
FLuc modulator: inhibits or activates purified firefly luciferase, miR-21 counter-screen; purified FLuc, Km substrates, luminescence inhibition; actives 6.9% (n = 360,000); Potency, µM (highest dose often 57.5 µM), most hits filed as inhibitors; AID 588342; also: nearly all actives have a fitted effect of over 55% in size
Target sequence (P08659 whole entry, looked up): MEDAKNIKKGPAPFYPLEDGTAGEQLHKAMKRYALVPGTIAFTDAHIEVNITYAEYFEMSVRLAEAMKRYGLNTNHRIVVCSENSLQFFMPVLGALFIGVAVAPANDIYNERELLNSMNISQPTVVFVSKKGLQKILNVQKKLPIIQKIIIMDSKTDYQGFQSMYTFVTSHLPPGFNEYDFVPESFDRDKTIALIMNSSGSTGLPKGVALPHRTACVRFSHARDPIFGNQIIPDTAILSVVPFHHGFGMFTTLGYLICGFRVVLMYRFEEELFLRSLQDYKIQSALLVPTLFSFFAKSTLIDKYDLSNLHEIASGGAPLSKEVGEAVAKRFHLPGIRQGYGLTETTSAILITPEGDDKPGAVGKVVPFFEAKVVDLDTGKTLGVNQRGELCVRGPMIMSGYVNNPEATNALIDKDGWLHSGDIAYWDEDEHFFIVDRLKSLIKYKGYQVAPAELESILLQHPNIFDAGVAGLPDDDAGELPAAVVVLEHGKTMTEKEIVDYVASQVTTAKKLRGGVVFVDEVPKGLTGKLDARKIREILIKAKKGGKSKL
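Purified P. pyralis luciferase, 10 nM final, with Km-level 10 uM D-luciferin and 10 uM ATP in 50 mM Tris acetate pH 7.5, 10 mM Mg acetate, 0.01% Tween-20, 0.05% BSA; 6-point qHTS titration about 60 µM downward; luminescence read.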
ELG1 genotox: genotoxicity induction in ELG1-luciferase HEK293T cells | HEK293T ELG1-luciferase reporter, luminescence, 16 h | Potency, µM (series often up to 46 µM), hits mostly activators | actives 1.3% (n = 330,000); also: nearly all actives have a fitted effect of over 60% in size
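Genotoxicity was scored as increased ELG1-luciferase reporter signal, measured by ONE-Glo luminescence (30 min, room temperature). Compound or vehicle exposure of the HEK293T reporter cells lasted 16 hr at 37°C.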
SMN2 splice up: enhancers of SMN2 splice variant expression. HEK293 SMN2-luciferase splicing reporter, luminescence, 30-36 h. Potency, µM (doses to about 46.1 µM), actives largely listed as activators. actives 2.8% (n = 210,000); also: nearly all actives have a fitted effect of over 55% in size
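HEK293 cells carry an SMN2 […]–luciferase reporter in which exon 7 inclusion puts luciferase in frame. Cells were plated 10-12 h before compound addition, then incubated 30-36 h at 37C. ONE-Glo luminescence was read; sodium butyrate at 4.5 mM final served as control.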
ELG1 DNA repair: ELG1-dependent DNA repair inhibition. HEK293T ELG1-luciferase reporter, luminescence, 16 h; DNA damage induced by 5-fluorouridine. Potency, µM (series often up to 46.1 µM), actives largely listed as inhibitors. actives 2.3% (n = 330,000). AID 504467; also: nearly all actives have a fitted effect of over 55% in size
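Reporter activity after DNA damage by 5-fluorouridine is monitored. Compound-treated cells incubate 16 hr at 37 °C, then ONE-Glo is added for 30 min before luminescence reading.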
Rab9 prom act: activates the Rab9 promoter. Huh7 Rab9 promoter-luciferase reporter, luminescence, 24 h. Potency, µM (series often up to 9.22 µM), actives largely listed as activators. actives 2.8% (n = 320,000). AID 485297; also: nearly all actives have a fitted effect of over 60% in size
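Huh7 cells stably carrying Rab9 promoter–luciferase reporter, plated 1500 cells/well, compound added after 2 h and incubated 24 h at 37 °C; luciferase luminescence then read after 10 min with detection reagent.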
Numbers stand for hits; n = inactive; u = inconclusive; x = no result given; [ ] = dose if it differs, or a comment. Rows were chosen to be rich in hits. Some 9.4% of all compounds tested hit in one or more screens of this group. Calls follow the shape of the dose curve; as a rule, active = well fitted curve in the direction sought with a large enough effect; inconclusive = small, poorly fitted or top-dose-only effect, or another doubt; inactive = no such curve, though single readings can be large; an effect the other way counts as inactive or inconclusive.

SMILES	NPC1 prom act	FLuc modulator	ELG1 genotox	SMN2 splice up	ELG1 DNA repair	Rab9 prom act
O=C(Nc1nnc(-c2ccccc2Cl)s1)c1ccccc1F	3.16µM	n	u	x	u	3.98µM
CC(=O)Nc1nnc(SCC(=O)NC2CCCC2)s1	n	n	n	x	n	n
N=C(N)S[C@H]1c2ccccc2-c2cc([N+](=O)[O-])ccc21	x	x	x	n[9.22 µM]	x	x
COc1ccc(C(=O)NC(C(=O)N2CCc3ccccc32)C(C)C)cc1 (stereo not given)	n	n	n	x	u	n
O=C1N/C(=N\N=C\c2ccc3ncccc3c2)SC1Cc1ccc(SC(F)F)cc1 (stereo not given)	u	0.54µM	u	13µM	u	u
COc1ccc(F)cc1C1=CC(=O)C[C@H](c2ccc3c(c2)OCO3)C1	n	n	n	x	n	n
O=C(Nc1onc2c1CCCC2)c1ccccc1	x	4.8µM	x	u	x	x
CCCCn1nc(C(=O)Nc2nc3c(s2)CCCC3)c2ccccc2c1=O	n	n	n	n	14.6µM	n
COc1ccc(OC)c(NC(=O)c2nc3ccccc3s2)c1	n	n	n	n	u	n
CCn1cnc2sc(-c3ccccc3)cc2c1=O	1.26µM	6.01µM	3.66µM	10µM	u	2.82µM
C=CCOC(=O)N[C@H](/C(C(=O)OC)=C(\C)NCc1ccccc1)c1ccc(C)cc1	x	x	x	n	x	x
COc1cc(/C=C/C(=O)c2ccc(C)c([N+](=O)[O-])c2)cc(OC)c1O	n	n	n	n	n	n
C#CCOc1ccc(/C=C2/C(=O)NN(c3ccc(F)cc3)C2=O)cc1OC	n	1.9µM	n	x	n	n
COc1ccc(OC(=O)c2cc(-c3ccc4c(c3)OCCO4)on2)cc1	x	7.6µM	x	x	x	x
CC1CCC(C(C)C)C(OC(=O)Cn2c(-c3ccc(F)cc3)[n+](C)c3ccccc32)C1 (stereo not given)	n	n	n	n	16µM	n
COc1cc2ccccc2cc1C(=O)Nc1ccc(Cl)c(-c2nc3ccccc3o2)c1	x	n	x	n	x	x
COc1ccc(C2C(=O)N(C3CCC(C)CC3)CC(=O)N2CCC2=CCCCC2)cc1OC (stereo not given)	x	n	x	x	x	x
CCCCc1ccc(/C(C)=N/Nc2cc(N3CCOCC3)nc(C)n2)cc1	n	u	n	x	n	n
COc1cccc(N2CCN(C(=O)c3cnn(-c4ccc(C)cc4C)c3C3CCN(C(=O)OC(C)(C)C)CC3)CC2)c1	x	n	x	x	x	x
COC(=O)[C@@]1(Cc2ccccc2)[C@@H]2C(=CC(=O)[C@H]2CC(=O)C(=O)N(C)C)CN1C(=O)c1ccccc1	n	n	n	n	7.3µM	n
CC(=O)Nc1cccc(-c2csc(Nc3cc(C)ccn3)n2)c1	2.5µM	2.7µM	n	u	u	1.3µM
Oc1ccc(N=Cc2ccc(OCc3ccccc3)cc2)cc1	n	13µM	u	x	u	n
CCOC(=O)c1sc(CS(=O)(=O)c2ccc(Cl)cc2)nc1C	n	n	n	x	n	n
Cc1[nH]c2ccccc2c1SCC(=O)N1CCCCC1	n	n	n	n	n	n
c1csc(-c2csc(-c3cccs3)n2)c1	n	12µM	20.6µM	n	u	u
SMILES	NPC1 prom act	FLuc modulator	ELG1 genotox	SMN2 splice up	ELG1 DNA repair	Rab9 prom act
O=C(c1cc(-c2ccncc2)nc2ccc(Cl)cc12)N1CCN(Cc2ccc3c(c2)OCO3)CC1	n	u	n	n	15µM	n
Cc1ccc(-c2nn(-c3ccccc3)cc2C2CC(c3cccs3)=NN2C(=O)CCC(=O)O)cc1 (stereo not given)	n	n	n	n	u	n
Cc1nc2cc(-c3ccc(Br)cc3)[nH]n2c(=O)c1Cl	u	9.53µM	16.4µM	x	u	2.51µM
FC(F)(F)c1nc(SCc2ccc(Cl)cc2)n[nH]1	x	x	x	n[9.22 µM]	x	x
Cc1ccc(-n2c(C)cc(C(=O)CN3CCCCC3)c2C)cc1	n	u	n	n	u	n
O=c1[nH]c(-c2ccccn2)nc2ccccc12	u	24µM	u	x	u	u
Cc1ccc(COc2ccc(-c3nnco3)cc2)cc1	2.24µM	9.53µM	u	x	u	3.55µM
